According to publication PMC10163288:
The list is a sample of the results. No count for the full screen is at hand.

B1: il10ra_site1_sap_16_mot_HHH_b2_00093_af2_000000025_0001_40_54_H_._HHH_b1_03751_0001_0001000047_0000001_0_0001_af2pred_0001 (protein)
chain: SSSSSEEERFYQLLLEALRLARRLNDEEVEEELRELLEEYKQKGDPRVEERIEELLKELRSSSSS
B2: il10ra_site1_sap_29_mot_HHH_b2_02354_af2_000000157_0001_40_56_H_._ems_3hM_2942_af2_0001_0000100002_0000002_1_0001_af2pred_0001 (protein)
chain: SSSSTAEEDVRLAIAAAELALKAGDPEKARRALEIAKLIARQGNNPELEEELEELEEEINSSSSS
B3: il10ra_site1_normal_mot_HHH_b2_00479_000000091_0001_1_12_H_._HHH_b2_03388_af2_0001_0000400024_0000002_0 (protein)
chain: SSSSTEENDEVYKLIREALELMARGNPEEARKVLEEAEEILEELNNRVLLFNVRFLLRELGSSSS
B4: il10ra_site1_normal_mot_HHH_b1_05056_000000217_0001_1_20_H_._HHH_b2_04661_af2_0001_0000500034_0000002_0 (protein)
chain: SSSSDEEELEELLEKLEELAEKGDRERFLELVLRLSELIFRLGDKEALQRLWELVREFLRRSSSS
B5: il10ra_site1_normal_mot_HHH_b2_02337_000000026_0001_38_52_H_._HHH_b2_04776_0001_0000200023_0000003_0 (protein)
chain: SSSSSSEEEEEIEELLEQLERAKSDEEISEVALRLVRLIWELNNQELLQRLWEIVKRLASSSSSS
B6: il10ra_site1_normal_mot_HHH_b2_04274_000000146_0001_1_19_H_._5a9ba470ffdefe7bbe7d066b6a6aec3b_0001_af2_0001_0000200013_0000001_1_af2pred_0001 (protein)
chain: NELVKAIRLLLQRFADDPEVLRVLRRILKLSLEDPEEAVELLLELAEKLGDPEVEELAREVERRR
B7: il10ra_site1_sap_16_mot_HHH_b2_08144_af2_000000046_0001_38_52_H_._HHH_b2_08331_0001_0000200020_0000002_0_0001 (protein)
chain: SSSSNAAEYLVRQALRAARLAKENNDPELVKRALEIAERIAENANDPELKELVEEVEEELESSSS
B8: il10ra_site1_normal_mot_HHH_b1_05326_000000242_0001_1_20_H_._HHH_b2_08124_0001_0000100011_0000002_0 (protein)
chain: SSSSSSDEFLRLLRRIFRLLLRGNPEEAQELLEELEELAEELNDPAARRAVEILKEAASSSSSSS
B9: il10ra_site1_normal_mot_HHH_b1_02809_af2_000000277_0001_40_57_H_._HHH_b2_07682_0001_0000300022_0000001_0_af2pred_0001 (protein)
chain: SSSSSRDEEAVRRALRLAKWLREAGDEEAVRKYLKAAKILAKRIGDPELEELVERVEEHLSSSSS
B10: il10ra_site1_normal_mot_HHH_b2_00273_000000062_0001_23_39_H_._HHH_b2_06821_0001_0000300032_0000001_0 (protein)
chain: SSSSEIEEFIEEVEERVRELVERGDTEEALQLLWEAAKLVAENNDEEALRILMELLRLVFRSSSS
B11: il10ra_site1_normal_mot_HHH_b2_01235_000000294_0001_1_18_H_._HHH_b1_05611_0001_0000600040_0000001_0_af2pred_0001 (protein)
chain: SSSSDVTERVLELLREALKLLKDGNPEEAREVLEEAEELAEEGNDELLRHLIEFAQEEIDSSSSS
B12: il10ra_site1_sap_16_mot_HHH_b2_03220_af2_000000223_0001_23_40_H_._HHH_b1_06161_af2_0001_0000300008_0000002_0_0001 (protein)
chain: SSSSSSDEEAAELIREISKVLAEGDRERVEELLEELEKLAEELGDPAARIYVEFVKQLLSSSSSS
B13: il10ra_site1_sap_21_mot_HHH_b1_05357_000000034_0001_23_39_H_._HHH_b2_05349_0001_0000600054_0000001_0_0001_af2pred_0001 (protein)
chain: SSSSNREQRVAELLARALRAAAEGNPEEAERLLEEARELAEELNDEELERAIEILKRYVERSSSS
B14: il10ra_site1_sap_23_mot_0eddeacbb14b769e73e254714f31e2f9_0001_af2_000000127_0001_37_51_H_._HHH_b1_00538_0001_0000500024_0000001_0_0001 (protein)
chain: SSSSSEEEEKAKELIELLEELAKEGDPEEFNRVALEAVRLVLELGDAELLRELWELFKSVSSSSS
B15: il10ra_site1_normal_mot_HHH_b1_08477_000000091_0001_40_57_H_._HHH_b1_03479_0001_0000200016_0000001_0 (protein)
chain: SSSSSEEEERVRQALRFAEALYKSGNPEAAESLLRVLVQSLRRLGNEELVELVEQVLEELNSSSS
B16: il10ra_site1_normal_mot_8756ee2cf497b5429c717dfc0c0bcfd6_0001_000000186_0001_1_13_H_._HHH_b2_04770_af2_0001_0000400016_0000001_0_af2pred_0001 (protein)
chain: SSSSSSDEELKRVQELIRRAAKITDEEELREVLEEAKELAEELGNEILRVIVEFLLELMTSSSSS
B17: il10ra_site1_sap_15_mot_HHH_b2_04646_000000019_0001_1_20_H_._HHH_b1_08112_af2_0001_0000300009_0000001_0_0001 (protein)
chain: SSSSDVEEEVEELLEQAEELARRGNPEEAYKLLKEAAELASEANDPELQRLVVEVSRRVIGSSSS
B18: il10ra_site1_sap_24_mot_HHH_b1_04771_000000013_0001_40_56_H_._HHH_b2_02918_af2_0001_0000100007_0000001_0_0001 (protein)
chain: SSSSDDEERVKQAIRFARWLLENGDKEAAKRIVEAAQDIARKGGNEELVQELEELEEEIKSSSSS
B19: il10ra_site1_sap_20_mot_HHH_b1_04573_000000273_0001_43_57_H_._HHH_b2_07679_0001_0000100005_0000002_0_0001 (protein)
chain: SSSSSDENEEIYRLLREAAEALANGNPEEAREIVEQAVELAEEANSQVLLFNAEYLLRQINSSSS
B20: il10ra_site1_sap_24_mot_HHH_b1_00999_000000080_0001_41_55_H_._HHH_b1_05694_af2_0001_0000300017_0000001_0_0001_af2pred_dldesign_0_af2pred (protein)
chain: SSSSDPQRVVELIHEANRLVDEGRLDEAERLLEEALRLARAADDAELAAAVEKALAFVRSLSSSS
B21: il10ra_site1_normal_mot_HHH_b1_00999_000000080_0001_41_55_H_._HHH_b1_02815_0001_0000700030_0000002_0 (protein)
chain: SSSSDEEEERSKELLEELEELLRRGDQHRFLRLLQHIVRFAFEVSDEELLHEVWRLAREFGSSSS
B22: il10ra_site1_normal_mot_HHH_b1_05357_000000034_0001_23_39_H_._HHH_b2_00878_af2_0001_0000100001_0000001_0_af2pred_0001 (protein)
chain: SSSSSSDLEEEVEKLLEEAEKIEDQLRLAYVLTRAYAVANRLNDPELRELIREVAKKLSSSSSSS
B23: il10ra_site1_normal_mot_0cd074c2d6d3de76f1399c5a775575d2_0001_1_af2_000000000_0001_16_30_H_._a6da520ff4a02840130205282d0b8d49_0001_0001_0000200007_0000001_0_af2 … (protein)
chain: SREQAILYAAIVASGGDEDRIEHLLEIYYEFTGDPAVKEVLERLRAAKAAGIPAEELLKQLEAEN
B24: il10ra_site1_sap_20_mot_HHH_b1_01886_000000262_0001_1_18_H_._HHH_b1_05552_af2_0001_0000500031_0000001_0_0001_af2pred_dldesign_0_af2pred (protein)
chain: SSSSSDLAAVLAEAEALFARSKTVSPEEKEVILQRIVDLALKHENLEVAKLANELLKELSSSSSS
B25: il10ra_site1_sap_25_mot_2c1a291787c6f40772924d4e9068d803_0001_af2_000000187_0001_34_48_H_._HHH_b2_07308_af2_0001_0000400007_0000002_0_0001_af2pred_0001 (protein)
chain: SSSSSTREEVIKRVIELLREARRIEDPEEREEVLEEAHRLAEEGNNELLKFIVESLERKLSSSSS
B26: il10ra_site1_sap_16_mot_HHH_b2_06643_000000103_0001_1_18_H_._HHH_b2_07694_0001_0000100008_0000001_0_0001_af2pred_0001 (protein)
chain: SSSSSSEEEELAELALRLLVEALQHGDPELREEIKELIEEAEKVGDERVVRLLRAALRALSSSSS
B27: il10ra_site1_normal_mot_8756ee2cf497b5429c717dfc0c0bcfd6_0001_000000186_0001_1_13_H_._HHH_b2_05079_af2_0001_0000100002_0000002_1_af2pred_dldesign_0_af2pred (protein)
chain: SSSSSSELEELKNLIKEIAELLYEGKPEEARELLEKAEELAKKLGNKTALATLDYLRRQIESSSS
B28: il10ra_site1_sap_25_mot_HHH_b2_05323_000000159_0001_1_18_H_._HHH_b1_08298_af2_0001_0000500034_0000001_0_0001 (protein)
chain: SSSSDEELQEAFELLREAVEALLDGNPEEAEKLLEEARKLAEEAGNRLLRWQIEWLLEKVRSSSS
B29: il10ra_site1_normal_mot_HHH_b2_00441_000000147_0001_1_18_H_._HHH_b1_04947_af2_0001_0000200007_0000001_0_af2pred_0001 (protein)
chain: SSSSDEYLKKAIRALFRAIKRAIELGDEEVVRLALKDLRFLAREHNDEEAEELLKELEELLSSSS
B30: il10ra_site1_normal_mot_HHH_b2_00984_000000042_0001_1_20_H_._HHH_b2_07534_0001_0000600066_0000001_1 (protein)
chain: SSSSDEEEKRLEELLEEVRELLERGDPERAARLAQELLRHIFRASDEEALQELWELIKREASSSS
B31: il10ra_site1_normal_mot_HHH_b2_03328_af2_000000127_0001_1_19_H_._HHH_b1_03894_0001_0000100001_0000001_0 (protein)
chain: SSSSSSNELYELSREALELFANGNPEEAQRVVEEAIELAEELGNRVILFTLRHLLRVISSSSSSS
B32: il10ra_site1_normal_mot_HHH_b1_08477_000000091_0001_40_57_H_._HHH_b2_05084_0001_0000800035_0000001_0 (protein)
chain: SSSSDIAEETARFLLEMAERLIEQGNPEYARQALRFALRLARDAGNPELEEEIQKLLEELGSSSS
B33: il10ra_site1_normal_mot_HHH_b2_06857_af2_000000179_0001_42_54_H_._HHH_b2_07752_af2_0001_0000500038_0000002_0 (protein)
chain: SSSSNELHEELYELIRKAAELARNGNPEEAEKVLEEARKIAEELNNELAEFQIRFLERLLSSSSS
B34: il10ra_site1_sap_4_mot_HHH_b2_01447_af2_000000258_0001_1_20_H_._HHH_b1_07772_0001_0000100001_0000002_0_0001 (protein)
chain: SSSSDTRELYRLSREAMELLARGNPEEAEKVLEEAIEIAREAGDFNFLFNLEHVLKVIEQSSSSS
B35: il10ra_site1_sap_15_mot_HHH_b2_05813_000000266_0001_1_19_H_._ems_3hC_1310_0001_af2_0001_0000600040_0000002_0_0001 (protein)
chain: SSSSADEEFEFTREKYEEARELLQNGNPEEAEEVLEEAREYLKEAGNWAALFAVEVLLKQLSSSS
B36: il10ra_site1_normal_mot_HHH_b2_02537_000000065_0001_1_20_H_._HHH_b1_07925_0001_0000100001_0000001_0 (protein)
chain: SSSSTDEVFEFTRRVIEEASELFRNGNPEEAERVLEEAREYLEELGDELALRSVEHLLRAISSSS
B37: il10ra_site1_sap_19_mot_HHH_b1_05214_000000232_0001_38_57_H_._HHH_b2_00758_0001_0000400024_0000001_0_0001 (protein)
chain: SSSSDIRELYELSREAVELRHEGNPEEAEKVVEEAEELARELNNRVLLAVIEWLREAIETSSSSS

Target: il10ra, Q13651
Assay: yeast display titration

il10ra, Q13651, sequence (Q13651 whole entry): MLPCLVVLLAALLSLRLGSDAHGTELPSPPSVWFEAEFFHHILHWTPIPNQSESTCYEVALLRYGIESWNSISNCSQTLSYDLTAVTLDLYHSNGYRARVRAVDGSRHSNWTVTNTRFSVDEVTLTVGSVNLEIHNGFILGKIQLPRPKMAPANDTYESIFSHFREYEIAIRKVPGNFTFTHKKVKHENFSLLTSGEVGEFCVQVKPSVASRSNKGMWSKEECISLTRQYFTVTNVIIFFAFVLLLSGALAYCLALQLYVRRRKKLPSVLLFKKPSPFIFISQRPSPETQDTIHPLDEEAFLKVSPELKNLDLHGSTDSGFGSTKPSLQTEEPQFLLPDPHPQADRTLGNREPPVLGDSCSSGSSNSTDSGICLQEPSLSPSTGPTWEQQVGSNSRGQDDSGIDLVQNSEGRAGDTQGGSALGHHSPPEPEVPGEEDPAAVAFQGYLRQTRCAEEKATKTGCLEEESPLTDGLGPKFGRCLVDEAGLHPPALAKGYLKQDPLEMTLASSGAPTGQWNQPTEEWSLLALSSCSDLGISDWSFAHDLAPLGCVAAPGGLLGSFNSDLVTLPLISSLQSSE

Apparent Kd, inactive:
B1 no binding seen
B2 > 1500 nM
B3 no binding seen
B4 no binding seen
B5 no binding seen
B6 no binding seen
B7 no binding seen
B8 no binding seen
B9 no binding seen
B10 no binding seen
B11 no binding seen
B12 no binding seen
B13 no binding seen
B14 no binding seen
B15 no binding seen
B16 no binding seen
B17 no binding seen
B18 no binding seen
B19 no binding seen
B20 no binding seen
B21 no binding seen
B22 no binding seen
B23 no binding seen
B24 no binding seen
B25 no binding seen
B26 no binding seen
B27 no binding seen
B28 no binding seen
B29 no binding seen
B30 no binding seen
B31 no binding seen
B32 no binding seen
B33 no binding seen
B34 no binding seen
B35 no binding seen
B36 no binding seen
B37 no binding seen
